CF NFkB inh – cystic fibrosis NF-kB activation inhibition | AID 588850 | 360,000 tested, 0.86% active | inhibition, % at 5 µM | KKLEB NF-kB-GFP reporter, PAF-induced, GFP fluorescence overnight;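 active = at least 50% inhibition at 5 µM, scaled per plate between neutral and stimulator controls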;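 note: PAF is a Pseudomonas aeruginosa culture filtrate used as stimulus; plate controls were PAF-stimulated DMSO wells for no effect and unstimulated DMSO wells for full effect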
EWS-Fli block – inhibitors of EWS/Fli oncoprotein transcriptional activity | inhibition, % at 12.6 µM | A673 NR0B1-luciferase reporter, viability-normalised | 350,000 tested, 0.67% active;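 active = mean inhibition of at least 50% after viability correction, with every replicate also passing that limit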;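 note: firefly luciferase signal divided by Alamar Blue viability fluorescence both relative to DMSO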
PAX8 reporter – PAX8 transcriptional activity inhibition. inhibition, % at 12.6 µM. RMG-I TPO-luciferase reporter, SteadyGlo, 24 h. 360,000 tested, 1.2% active;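 active = mean replicate inhibition at least 60% with every replicate also reaching 60%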;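 note: luciferase light reporting Pax8 driven TPO promoter activity; plate controls were median of neutral control wells for no effect and mitoxantrone controls for full effect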
KKLEB cytotox – counter-screen for CF NF-kB inhibitors: cytotoxicity. AID 602141. 360,000 tested, 0.36% active. KKLEB CF airway cells viability, ATPlite luminescence, overnight; hits give low values; cells stimulated with P. aeruginosa culture filtrate. activity change (cytotoxicity), % at 5 µM;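 active = corrected activity change at or below -50% at 5 µM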
HIF-2a block – HIF-2a inhibition; 786-0 RCC cells HIF-2a reporter, luciferase luminescence, overnight; 360,000 tested, 0.72% active; AID 624352; inhibition, % at 18.8 µM;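 active = inhibition of the luminescence signal of 40% or more relative to plate controls, in a single-dose primary screen at 18.75 µM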
An asterisk follows results filed as active; ? = inconclusive; nt = no result given; ! = repeats disagree. Compounds with a hit are over-represented: about 2.1% of the library has one in this group of screens.

SMILES | CF NFkB inh | EWS-Fli block | PAX8 reporter | KKLEB cytotox | HIF-2a block
COc1ccc(C(=O)/C=C/C(=O)N(Cc2ccccc2OC)C(C(=O)NC2CCCCC2)c2ccncc2)c(O)c1 (stereo unspecified) | -3 | nt | 9 | 2 | 20
C[C@H]1CN([C@@H](C)CO)C(=O)Cc2cc(NS(=O)(=O)c3ccc(F)cc3)ccc2O[C@@H]1CN(C)S(=O)(=O)c1cccs1 | nt | -11 | -12 | nt | nt
CCCNC(=O)N1C[C@H](C)[C@H](OC)CN(C)C(=O)c2cc(NS(C)(=O)=O)ccc2OC[C@@H]1C | nt | -2 | -17 | nt | nt
COc1ccc(NC(=O)Nc2ccc3c(c2)C(=O)N([C@H](C)CO)C[C@@H](C)[C@@H](CN(C)S(=O)(=O)c2ccccc2)O3)cc1 | nt | -9 | nt | nt | nt
Cc1nn(-c2nc3ccccc3[nH]2)c(=O)c2ccccc12 | -12 | 88* | 105* | -78* | 95*
CCC1(O)C(=O)OCc2c1cc1n(c2=O)Cc2cc3c(N)cccc3nc2-1 (stereo unspecified) | 86* | 55* | 110* | -17 | 37
CCc1ccc(S(=O)(=O)/N=C2\C=C(Nc3ccc(C(=O)O)cc3)C(=O)c3ccccc32)cc1 | 90* | 19 | 93* | -31 | 11
COc1ccc(CN(C)C[C@H]2Oc3ccc(NC(=O)CCCCCC(=O)Nc4ccccc4N)cc3CC(=O)N([C@@H](C)CO)C[C@H]2C)cc1 | nt | 0 | 1 | nt | nt
Cc1cccc(-c2ccc3ncnc(NCc4cccs4)c3c2)c1 | 11 | 39 | 65* | -3 | 8
COc1ccc(Cl)cc1C(=O)Nc1nc2ccccc2[nH]1 | -31 | 72* | 42 | -52* | 33
C=CCN1C(=O)/C(=C/c2ccc(OC(C)=O)c(OCC)c2[N+](=O)[O-])SC1=S | 54* | -123 | 100* | -44 | -133
CN1[C@@H]2c3ccc(-c4ccccc4)c(=O)n3C[C@H]1[C@H](CO)[C@H]2C(=O)NC1CCCCC1 | nt | -1 | 10 | nt | nt
Cc1noc(C)c1S(=O)(=O)Nc1ccc2c(c1)C(=O)N([C@H](C)CO)C[C@@H](C)[C@@H](CN(C)Cc1ccc(C(=O)O)cc1)OCCCC[C@H](C)O2 | nt | -22 | -21 | nt | nt
CO[C@@H]1CN(C)C(=O)c2cc(NC(=O)c3nc4ccccc4s3)ccc2OC[C@H](C)NC[C@H]1C | nt | -22 | 84* | nt | nt
COc1ccc(N(C(=O)/C=C/C(=O)Nc2cc(C)on2)C(C(=O)NC2CCCC2)c2ccccc2C)cc1 (stereo unspecified) | 17 | 4 | 71* | -13 | 29
O=C(NCC[C@@H]1CC[C@H](NC(=O)C2CCCCC2)[C@H](CO)O1)c1cnccn1 | nt | 2 | -1 | nt | nt
COc1ccc([Si](C)(C)[C@@H]2[C@@H](CCO)O[C@]3(C(=O)N(Cc4ccc(NC(C)=O)cc4)c4ccccc43)[C@H]2C)cc1 | nt | 7 | 107* | nt | nt
COc1cc(/C=N/NC(=O)c2ccc(-n3cccc3)cc2)ccc1O | 6 | nt | 72* | 7 | -11
CC(C)C[C@@H](CN1CCC[C@H]1CN1C(=O)C(=O)NC[C@@H]1Cc1ccc(O)cc1)N1C[C@H](Cc2ccccc2)N(CC2CCCCCC2)C(=O)C1=O | nt | 4 | 17 | nt | -4
COc1cccc(N2CCN(C(=O)c3ccc(CS(=O)Cc4ccc(C)cc4)o3)CC2)c1 (stereo unspecified) | 0 | -7 | 29 | -1 | 21
Cc1ccc(C2=NOC(=O)/C2=C\c2ccc(C)o2)cc1 | 0 | -5 | -3 | -4 | 42*
O=C1O[C@@H](c2ccccc2)[C@@H](c2ccccc2)N2[C@@H](c3ccccc3OCCO)[C@]3(C(=O)Nc4ccc(C#CCCO)cc43)[C@@H](C(=O)N3CCCCCCC3)[C@H]12 | nt | 13 | 93* | nt | nt
C[C@@H]1CN([C@@H](C)CO)S(=O)(=O)c2ccc(C#Cc3ccccc3F)cc2O[C@@H]1CN(C)C(=O)c1ccc2c(c1)OCO2 | nt | 18 | 78* | nt | nt
O=C(C[C@@H]1C[C@@H]2c3cc(NC(=O)Nc4ccccc4)ccc3O[C@@H]2[C@@H](CO)O1)NCc1cccnc1 | nt | -12 | -2 | nt | nt
CCOC(=O)N1CCN(S(=O)(=O)c2ccc(C(=O)Nc3nnc(C4CC4)o3)cc2)CC1 | -9 | nt | -9 | -5 | 16
SMILES | CF NFkB inh | EWS-Fli block | PAX8 reporter | KKLEB cytotox | HIF-2a block
C[C@@H]1CN([C@@H](C)CO)C(=O)Cc2cc(NC(=O)Cc3cn(C)c4ccccc34)ccc2O[C@@H]1CN(C)S(=O)(=O)c1ccc(F)cc1 | nt | -5 | -6 | nt | nt
O=C(NCC[C@H]1CC[C@@H](NC(=O)C2CCC2)[C@@H](CO)O1)c1ccc(F)cc1 | nt | 3 | 1 | nt | nt
O=S(=O)(Nc1ccc(O)c2ccccc12)c1ccc(F)cc1 | 84* | -20 | 26 | 0 | 9
CC(=O)O[C@]1(C(C)=O)CC[C@H]2[C@@H]3C[C@H](C)C4=CC(=O)CC[C@]4(C)[C@H]3CC[C@@]21C | 53* | 4 | 4 | 21 | 12
C[C@@H]1CCCCO[C@H](CN(C)S(=O)(=O)c2ccccc2)[C@@H](C)CN([C@H](C)CO)C(=O)c2cc(NC(=O)Nc3ccc(C(F)(F)F)cc3)ccc2O1 | nt | 2 | 46 | nt | nt
Clc1ccc(CN2CCc3c([nH]c4ccccc34)C2)cc1Cl | 2 | 57* | 10 | -24 | 27
Cc1ccc(C(=O)c2ccccc2C(=O)OCC(=O)Nc2cccc([N+](=O)[O-])c2)cc1 | 9 | nt | nt | 3 | -14
Nc1c(S(=O)(=O)c2cccs2)c2nc3ccccc3nc2n1/N=C/c1cccc(O)c1 | -10 | nt | nt | 10 | 40*
NC(=O)C1CCN(C2=C(Cl)C(=O)c3ccccc3C2=O)CC1 | 11 | nt | nt | 1 | 94*
O=S(=O)(c1ccccc1F)N1CC[C@H]2[C@H](CO)Nc3ccc(C4=CCCCC4)cc3[C@H]21 | nt | -9 | 95* | nt | nt
C[C@H]1CN([C@@H](C)CO)C(=O)c2cccc(NS(=O)(=O)c3ccc(F)cc3)c2O[C@H]1CN(C)S(C)(=O)=O | nt | 1 | nt | nt | nt
Cc1ccc(S(=O)(=O)Nc2ccc3c(c2)C(=O)N([C@H](C)CO)C[C@@H](C)[C@H](CN(C)Cc2ccc(C(F)(F)F)cc2)OCCCC[C@H](C)O3)cc1 | nt | 66* | 116* | nt | nt
COc1ccc2cc1Oc1ccc(cc1)C[C@H]1c3c(cc4c(c3Oc3cc5c(cc3OC)CCN(C)[C@@H]5C2)OCO4)CCN1C | 9 | 16 | 2 | -22 | 8
Cc1cc(C)c(NC(=O)CSc2nc3ccc(NC(=O)CSc4nnnn4-c4ccccc4)cc3s2)c(C)c1 | 71* | 5 | -16 | -67* | 10
COc1ccc(S(=O)(=O)Nc2ccc3c(c2)C(=O)N([C@@H](C)CO)C[C@H](C)[C@H](CN(C)C(=O)CCC(F)(F)F)OCCCC[C@H](C)O3)cc1 | nt | -6 | 18 | nt | nt
O=C(Nc1nnc(SCC(=O)N2CCCc3ccccc32)s1)c1cccc2ccccc12 | -1 | 88* | 11 | 15 | -21
CNC(=O)OCc1nc(SSC(C)(C)C)n(C)c1COC(=O)NC | 78* | 67* | 20 | -75* | -20
C[C@H]1CCCCO[C@H](CN(C)Cc2ccc(Cl)c(Cl)c2)[C@@H](C)CN([C@@H](C)CO)C(=O)c2cc(NC(=O)Cc3ccccc3)ccc2O1 | nt | 18 | ? | nt | nt
c1ccc(/N=C2\N=C(Nc3ccccn3)c3ccccc32)nc1 | 1 | 25 | 79* | -19 | -19
CCN1CCN(Cc2ccc(NC(=O)c3cc(NC(=O)c4cc5cccc(OC)c5o4)cc(OC)c3)cc2C(F)(F)F)CC1 | 55*! | 53*! | 90*! | -53*! | 7
COc1ccc(S(=O)(=O)N(C)C[C@H]2Oc3cc(C#CC4CCCC4)ccc3S(=O)(=O)N([C@@H](C)CO)C[C@@H]2C)cc1 | nt | 7 | 90* | nt | nt
C[C@@H]1CN([C@H](C)CO)C(=O)Cc2cc(NC(=O)Nc3ccc(F)cc3)ccc2O[C@H]1CN(C)C(=O)Nc1ccc(C(F)(F)F)cc1 | nt | 27 | 80* | nt | nt
COCc1cc([C@@H]2C[C@H]3CN(c4ccccc4)C(=O)[C@]34CCCN24)ccc1OC | 6 | 8 | 1 | 0 | 7
C[C@@H]1CN([C@@H](C)CO)C(=O)Cc2cc(NC(=O)C3CCCCC3)ccc2O[C@H]1CN(C)Cc1ccc2c(c1)OCO2 | nt | 26 | nt | nt | nt
C[C@@H](O)C#Cc1ccc2c(c1)O[C@@H](CN(C)Cc1ccc(-c3ccccc3)cc1)[C@@H](C)CN([C@@H](C)CO)S2(=O)=O | nt | -5 | 50 | nt | nt
C[C@@H]1CN([C@H](C)CO)C(=O)c2cc(NC(=O)Nc3ccccc3)ccc2O[C@@H](C)CCCCO[C@@H]1CN(C)CC1CCCCC1 | nt | -4 | 97* | nt | nt
O=C(C[C@H]1CC[C@H](NC(=O)Nc2ccc(C(F)(F)F)cc2)[C@@H](CO)O1)NCc1ccccn1 | nt | -6 | 14 | nt | nt
Cc1ccc(S(=O)(=O)Nc2ccc3c(c2)C(=O)N([C@@H](C)CO)C[C@H](C)[C@@H](CN(C)C(=O)Nc2ccc(C(F)(F)F)cc2)OCCCC[C@H](C)O3)cc1 | nt | 12 | 79* | nt | nt

Compound activity (PubChem BioAssay)
